Consider 37 compounds from PubChem BioAssay (EPA / NIEHS).

Values joined by “and” are separate entries in the source; they are usually repeats but may differ in a detail not shown here. Equal entries are not always repeated. Active and inactive are the calls of the source. How the source made its calls: active means hit-call score of the fitted dose curve at least 0.9, where 1 is the maximum; inactive means score below 0.9.

One test in a line: ATG_NF_kB_CIS: Attagene CIS-FACTORIAL HepG2 Assay for human Nuclear Factor Kappa B (NF-kB) (AID 2282991). The following applies: HepG2 Attagene cis-factorial NF-kB reporter mRNA; actives raise or lower the signal. The gist of the method: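 Endpoint from a 52-component multiplexed HepG2 reporter panel: cis-regulated transcription units transiently transfected, 24 h dosing, reporter mRNA quantified by RT-PCR and capillary electrophoresis, scored as increase or decrease against DMSO.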
In the case of `Brc1cc(Br)c(Oc2c(Br)cc(Br)c(Br)c2Br)cc1Br`, the call was inactive.
`FC(F)(F)C(F)(F)C(F)(F)C(F)(F)I`: the compound was classed as inactive.
Same read-out and setting: the result for `Cc1ccc(C(=O)c2ccccc2)cc1` reads “inactive”; that for `FC(OC(F)(F)C(F)(F)C(F)(F)F)C(F)(F)F` (centres undefined), “inactive”.
On to `C=CC(=O)OCCC(F)(F)C(F)(F)C(F)(F)C(F)(F)C(F)(F)C(F)(F)C(F)(F)C(F)(F)F`, for which the compound was classed as inactive.
With `OCC(F)(F)C(F)(F)C(F)(F)C(F)(F)C(F)(F)C(F)(F)C(F)(F)C(F)(F)C(F)(F)C(F)(F)C(F)(F)F`, the call was inactive.
Same read-out and setting: the result for `CCCCCCCCC1CCC(=O)O1` (centres undefined) reads “inactive”; that for `CC1CCC(C(=O)O)CC1` (centres undefined), “inactive”; that for `Cc1ccc2ccc3ccc(C)cc3c2c1`, “inactive”.
Consider `O=S(=O)(O)C(F)(F)C(F)(F)C(F)(F)C(F)(F)C(F)(F)C(F)(F)C(F)(F)C(F)(F)C(F)(F)C(F)(F)F`, for which the AC50 was 14.6 µM (active) and 9.12 µM (active).
In the case of `Oc1cc2ccccc2cc1O`, the result was inactive.
Still for that read-out and setting: the result for `CCCCCCC(C)(C)C(=O)O` reads “inactive”; that for `NC(C(F)(F)F)C(F)(F)F`, “inactive”; that for `O=CC(F)(F)C(F)(F)C(F)(F)F`, “inactive”.
On to `CC1=NN(c2ccccc2)C(=O)C1`, for which the outcome was inactive.
As for `CCc1cccc(CC)c1NC(=O)C(=O)O`, the compound was called inactive.
Same read-out and setting: the result for `Cc1cc(C(C)(C)C)c(O)c(C(C)(C)C)c1` reads “inactive”.
On the same count and under the same terms, to `CC=O` belongs “inactive”; to `O=P(O)(O)CCC(F)(F)C(F)(F)C(F)(F)C(F)(F)C(F)(F)C(F)(F)C(F)(F)C(F)(F)F`, “inactive”.
Take `CCCCCc1ccc(O)cc1`: the call was inactive.
Regarding `FC(F)=C(F)C(F)(F)C(F)(F)C(F)(F)C(F)F`, the compound was classed as inactive.
`COC(=O)C(F)(F)C(F)(F)C(F)(F)C(F)(F)C(F)(F)F`: the compound was called inactive.
For `CCCCCCCCCCCCCCCCCC[N+](C)(C)Cc1ccccc1`, the call was inactive.
Turning to `c1cc[nH]c1`, the compound was called inactive.
`CC1=CC(=O)c2ccccc2C1=O`: the call was inactive.
On the same count and under the same terms, the result for `CCCCCCCCC(C)=O` reads “inactive”; that for `CCCCCCCC(OC)OC`, “inactive”.
On to `CCO[Si](C)(C)OCC`, for which the compound was classed as inactive.
In the case of `CCCCCCOC(=O)c1ccc(O)cc1`, the AC50 is 62.5 µM (active).
Turning to `CCCC=O`, the compound was classed as inactive.
Regarding `O=C(NCc1ncc(C(F)(F)F)cc1Cl)c1c(Cl)cccc1Cl`, the AC50 is 21.8 µM (active).
Turning to `O=C1c2ccc(O)c(O)c2C(=O)c2c(O)ccc(O)c21`, the AC50 is 31.1 µM (active).
For the compound `CC(C)(c1ccc(Oc2ccc(N)cc2)cc1)c1ccc(Oc2ccc(N)cc2)cc1`, the compound was called inactive.
For `O=C(O)CCC(F)(F)C(F)(F)C(F)(F)C(F)(F)C(F)(F)F`, the compound was called inactive.
Turning to `O=C(F)C(F)(F)C(F)(F)C(F)(F)C(=O)F`, the outcome was inactive.
With `C[C@]12CC[C@@H]3c4ccc(O)cc4CC[C@H]3[C@@H]1CC[C@@H]2OC(=O)CCC1CCCC1`, the result was inactive.
On to `OCCN1CN(CCO)CN(CCO)C1`, for which the call was inactive.

A short description of another test: ATG_NRF2_ARE_CIS: Attagene CIS-FACTORIAL HepG2 Assay for human Nuclear Factor Erythroid 2 Related Factor 2 (NFR2) response to Antioxidant Response Elements (ARE) (AID 2282992).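 On AC50: reporter mRNA level measured by RT-PCR and capillary electrophoresis fluorescence.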 The following applies: HepG2 Attagene ARE/NRF2 reporter, transcription factor activity; actives raise or lower the signal. The method, boiled down: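 Transient MRTU transfection of HepG2; 24 h compound exposure; TriZol RNA, RT with oligo(dT), PCR, 6-FAM primer extension, HpaI cut, CE. Bidirectional fit vs DMSO.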
For the compound `Brc1cc(Br)c(Oc2c(Br)cc(Br)c(Br)c2Br)cc1Br`, the result was inactive.
`FC(F)(F)C(F)(F)C(F)(F)C(F)(F)I`: the outcome was inactive.
With `Cc1ccc(C(=O)c2ccccc2)cc1`, the AC50 is 28 µM (active).
On to `FC(OC(F)(F)C(F)(F)C(F)(F)F)C(F)(F)F` (centres undefined), for which the compound was classed as inactive.
Consider `C=CC(=O)OCCC(F)(F)C(F)(F)C(F)(F)C(F)(F)C(F)(F)C(F)(F)C(F)(F)C(F)(F)F`, for which the AC50 was 22.1 µM (active).
In the case of `OCC(F)(F)C(F)(F)C(F)(F)C(F)(F)C(F)(F)C(F)(F)C(F)(F)C(F)(F)C(F)(F)C(F)(F)C(F)(F)F`, the AC50 was 55.4 µM (active).
`CCCCCCCCC1CCC(=O)O1` (centres undefined): the result was inactive.
On to `CC1CCC(C(=O)O)CC1` (centres undefined), for which the compound was classed as inactive.
As to `Cc1ccc2ccc3ccc(C)cc3c2c1`, the AC50 was 61.3 µM (active).
As for `O=S(=O)(O)C(F)(F)C(F)(F)C(F)(F)C(F)(F)C(F)(F)C(F)(F)C(F)(F)C(F)(F)C(F)(F)C(F)(F)F`, the AC50 is 47.3 µM (active) and 25.4 µM (active).
In the case of `Oc1cc2ccccc2cc1O`, the AC50 was 100 µM (active).
`CCCCCCC(C)(C)C(=O)O`: the AC50 was 117 µM (active).
For `NC(C(F)(F)F)C(F)(F)F`, the result was inactive.
For `O=CC(F)(F)C(F)(F)C(F)(F)F`, the result was inactive.
Still for that read-out and setting: to `CC1=NN(c2ccccc2)C(=O)C1` belongs “inactive”; to `CCc1cccc(CC)c1NC(=O)C(=O)O`, “inactive”.
`Cc1cc(C(C)(C)C)c(O)c(C(C)(C)C)c1`: the AC50 is 57.7 µM (active) and 60 µM (active).
On to `CC=O`, for which the compound was classed as inactive.
As to `O=P(O)(O)CCC(F)(F)C(F)(F)C(F)(F)C(F)(F)C(F)(F)C(F)(F)C(F)(F)C(F)(F)F`, the call was inactive.
For the compound `CCCCCc1ccc(O)cc1`, the AC50 was 17.6 µM (active).
Turning to `FC(F)=C(F)C(F)(F)C(F)(F)C(F)(F)C(F)F`, the call was inactive.
On to `COC(=O)C(F)(F)C(F)(F)C(F)(F)C(F)(F)C(F)(F)F`, for which the compound was classed as inactive.
Turning to `CCCCCCCCCCCCCCCCCC[N+](C)(C)Cc1ccccc1`, the AC50 was 12.6 µM (active).
As to `c1cc[nH]c1`, the call was inactive.
On to `CC1=CC(=O)c2ccccc2C1=O`, for which the AC50 was 5.04 µM (active).
As for `CCCCCCCCC(C)=O`, the compound was classed as inactive.
For `CCCCCCCC(OC)OC`, the compound was classed as inactive.
In the case of `CCO[Si](C)(C)OCC`, the compound was classed as inactive.
`CCCCCCOC(=O)c1ccc(O)cc1`: the compound was classed as inactive.
Regarding `CCCC=O`, the compound was classed as inactive.
Consider `O=C(NCc1ncc(C(F)(F)F)cc1Cl)c1c(Cl)cccc1Cl`, for which the AC50 was 1.97 µM (active).
On the same count and under the same terms, to `O=C1c2ccc(O)c(O)c2C(=O)c2c(O)ccc(O)c21` belongs 6.19 µM (active); to `CC(C)(c1ccc(Oc2ccc(N)cc2)cc1)c1ccc(Oc2ccc(N)cc2)cc1`, 3.71 µM (active).
For `O=C(O)CCC(F)(F)C(F)(F)C(F)(F)C(F)(F)C(F)(F)F`, the compound was classed as inactive.
Regarding `O=C(F)C(F)(F)C(F)(F)C(F)(F)C(=O)F`, the call was inactive.
Consider `C[C@]12CC[C@@H]3c4ccc(O)cc4CC[C@H]3[C@@H]1CC[C@@H]2OC(=O)CCC1CCCC1`, for which the AC50 is 21.5 µM (active).
`OCCN1CN(CCO)CN(CCO)C1`: the AC50 was 56.5 µM (active).
